Screens as filed in PubChem.
The list is not random: actives were taken first. Their share in the collection is about 12%.
CHX counter: affects cycloheximide protein synthesis inhibition readout, counter-screen | max response, % | cell reporter, cycloheximide protein synthesis inhibition counterscreen | 12% of 300,000 active; in the data active = max response mostly above about 13%, no sharp cut-off; inactive = mostly below about 14%; note: read at 38.3 µM for the half of the compounds with a filed dose; 0% is about no effect
Shiga toxin inh: Shiga toxin inhibition. 9.2% of 290,000 active. Vero cells, Shiga toxin protein synthesis inhibition reporter. inhibition, % at 38.7 µM; in the data active = inhibition mostly above about 28%, no sharp cut-off; inactive = mostly below about 43%; note: 0% is about no effect
Marburg entry inh: Marburg virus entry inhibition. Potency, µM (top dose mostly 37.8 µM), for the others: top-dose activity change, negative = inhibition, actives largely listed as inhibitors. Marburg virus pseudotyped entry inhibition, cell reporter. 1.8% of 300,000 active. AID 540276; calls by dose curve; tested in HEK293 cells; note: potency is the fitted concentration of half-maximal effect; % is set by controls: 0 for no effect and ±100 for the full control effect
Lassa entry inh: inhibitors of Lassa virus binding or cell entry | Lassa virus pseudotype entry inhibition, cell reporter | Potency, µM (series often up to 37.9 µM), without a hit: at the top dose activity change, negative = inhibition, usual class: inhibitors | 1.2% of 300,000 active | AID 540256; calls by dose curve; tested in HEK293 cells; note: potency is the fitted concentration of half-maximal effect; % is set by controls: 0 for no effect and ±100 for the full control effect; nearly all actives have a fitted effect of over 50% in size
The depositor's hits bear a star; ? = inconclusive; nt = not tested or not shown; [ ] = another dose, or the depositor's remark.

SMILES	CHX counter	Shiga toxin inh	Marburg entry inh	Lassa entry inh
CCOC(=O)c1ccc2c(c1)N(CC(=O)Nc1ccc(C)cc1C)C(=O)c1ccccc1S2	nt	nt	nt	10.5%[46.1 µM]
C=C(C)CNC(=O)c1ccc2nc(Cc3ccc(OC)cc3)oc2c1	38.5*	39.2*	-17.0%	6.31µM*
CCNC(=S)N/N=C/c1cn(Cc2ccccc2F)c2ccccc12	16.6*	24.2	?	?
O=C(CSc1nccc(-c2cccs2)n1)Nc1cccc(Cl)c1	11.5	23.4	13.8%[14.2 µM]	-27.5%
O=C(NC1CCCCCCC1)c1cc(F)c(F)cc1Cl	26.0*	83.1*	nt	nt
OC(CNCCc1ccc(C(F)(F)F)cc1)COc1ccc2ccccc2c1 (stereo not drawn)	-10.4	-24.2	?	16.4µM*
Cc1cc(Cl)ccc1NC(=S)NC1CCCC1	11.8*	32.2*	-8.0%	?
COc1ccc(NC(=O)N(Cc2cc3cc(C)ccc3[nH]c2=O)CC2CCCO2)cc1 (stereo not drawn)	-1.6	-6.1	nt	nt
CCC(=NCCCN1CCOCC1)c1c(O)n(Cc2ccccc2)c(=O)[nH]c1=O	-2.1	-8.6	?	?
CC(C)c1onc(C(=O)NC2CCCC2)c1[N+](=O)[O-]	6.9	-5.3	nt	nt
O=C(Nc1sc2c(c1C(=O)O)CCC2)c1cccs1	48.2*	114.6*	?	?
Cc1cccc(NS(=O)(=O)c2ccc(C)c(C(=O)N(C)C3CCN(C)CC3)c2)c1	nt	nt	-5.3%	10.2%
Cc1nc(NC(=O)c2cccnc2)ccc1Br	31.8*	57.5*	?	?
CCC(C)(C)n1nnnc1C(c1cccnc1)N1CCN(c2cccc(C(F)(F)F)c2)CC1 (stereo not drawn)	-3.0	-15.9	13µM*	?
CC(NC(=O)C(=O)N1CCCCC1)C(c1cccs1)N1CCN(C)CC1 (stereo not drawn)	-0.7	-11.2	19.7%[46.1 µM]	17.3%[46.1 µM]
CSCCC(NS(=O)(=O)c1ccccc1F)C(=O)NC(C)c1ccccc1 (stereo not drawn)	-1.8	-6.7	-9.3%[46.1 µM]	-20.0%
CC(C)(C)OC(=O)N/N=C/c1ccc(Br)cc1	40.2*	104.7*	7.0%[46.1 µM]	?
O=C(NCC(c1ccco1)N1CCCCC1)c1ccc(COc2ccc(Cl)cc2)cc1 (stereo not drawn)	nt	nt	?	10µM*
CC(C)Sc1ccccc1C(=O)Nc1ccc2c(c1)n(C)c(=O)n2C	-3.0	-1.4	-16.8%	?
CCc1ccc(S(=O)(=O)NCc2cccs2)cc1	4.5	26.8	-7.1%	5.2%
Cc1ccc([N+](=O)[O-])cc1NC(=O)c1ccc(C(C)(C)C)cc1	10.5	-2.5	-28.7%	-11.3%
CC(Cc1cccnc1)NC(=O)c1cc(COc2c(F)cccc2F)on1 (stereo not drawn)	0.3	16.0	-0.1%[46.1 µM]	9.6%[46.1 µM]
COc1cccc(CN2CC(C(=O)NCCSc3nnnn3C)CCC2=O)c1 (stereo not drawn)	-0.5	-10.9	10.8%	1.1%
CN(C)CCNC(=O)/C(=C/c1ccc(-c2cccc(Cl)c2)o1)NC(=O)c1ccccc1	-7.8	-14.9	8.2µM*	?
O=C(Nc1ccc(OC(F)(F)F)cc1)c1ccc2ccccc2n1	41.9*	55.5	-12.3%[46.1 µM]	29.1%[46.1 µM]
SMILES	CHX counter	Shiga toxin inh	Marburg entry inh	Lassa entry inh
CCOC(=O)c1sc(N/N=C/c2ccccc2)nc1C	84.8*	34.3*	?	?
CCOC(=O)c1sc(N/N=C/c2cccc(C)c2)nc1C	15.7	16.4	-5.8%	?
O=C1/C(=C/c2ccc(F)cc2)CCC1C1CCCC1 (stereo not drawn)	41.2*	74.8*	?	4.5%
Cc1cccc2cc(C3CC(c4ccco4)=NN3S(=O)(=O)c3ccccc3)c(Cl)nc12 (stereo not drawn)	35.8*	86.4*	?	?
CCOC(=O)c1cnc(SCc2nc(N)nc(Nc3ccc(C)cc3)n2)nc1N	13.2*	16.5	-26.3%	?
Oc1[nH]c2ccccc2c1N=NC(=S)N1CCOCC1	16.3*	58.4	nt	nt
CCn1ccc(C(=O)Nc2ccsc2C(=O)OC)n1	18.5	8.7	nt	nt
COc1ccc(/C=C/C(=O)CCC(=O)O)cc1	32.0*	56.3*	4.9%[46.1 µM]	19.4%
c1nnc(NC2=NCCC2)s1	-0.8	-14.1	3.1%	-24.9%
Cc1cccc(N2CCN(C(=O)c3cccs3)CC2)c1C	-3.3	-9.0	-10.1%	?
CCCCS(=O)(=O)N1CCC(C(=O)Oc2ccc(Cl)cc2)CC1	-3.0	-2.0	nt	nt
Cc1csc(NC(=O)c2cc3c(s2)CCCC3)n1	61.5*	80.8*	nt	nt
O=C(CCN1C(=O)C2C3C=CC(C3)C2C1=O)Nc1ccccn1 (stereo not drawn)	-2.3	37.5	12.6%	2.2%
Cc1nn(-c2ccc(Cl)c(Cl)c2)c(=O)c2ccccc12	-4.6	11.9	?	1.3%
COc1cc(C)ccc1OCc1cc(C(=O)N(Cc2nccn2C)C(C)C)no1	73.4*	86.5*	nt	nt
S=C(Nc1cccc(Cl)c1)NC1CCCCC1	12.0	69.3	14.3%	-11.3%
Cc1ccc(-n2nc3c(=O)n(CC(=O)NCc4ccc(C)o4)nc(C)c3c2C)cc1	-4.8	-13.4	nt	nt
O=C(c1ccco1)N1CCN(S(=O)(=O)c2cccc(C(F)(F)F)c2)CC1	4.5	27.4	-2.3%	21.7%
CCCN(CC(=O)Nc1ccccc1C)C(=O)c1ccc2ccccc2n1	nt	nt	?	2.0%
C/C(=N\N1CCCCC1)c1c(O)[nH]c(=O)[nH]c1=O	18.0*	9.6	0.9%	5.4%
COc1ccc(NC(=O)CSCC(=O)Nc2nnc(C)s2)cc1	nt	nt	-1.9%	12.9%
CC(/C=C/c1ccccc1)=N/NC(=O)c1cccc(Br)c1	19.5*	111.3	?	?
O=C(Cn1cccc1C(=O)c1ccccc1)NCc1ccc(F)cc1	15.5*	8.7	4.4%[46.1 µM]	12.3%[46.1 µM]
Clc1cccc(CSc2ncn(-c3ccccc3)n2)c1	22.7*	35.3*	26.1%	12.3%
Cc1cc(C)c(OCC(=O)Nc2nc(-c3ccccn3)cs2)c(C)c1	3.6	50.6	?	?
SMILES	CHX counter	Shiga toxin inh	Marburg entry inh	Lassa entry inh
O=C1C[C@H](c2ccc3ccccc3c2)N1S(=O)(=O)c1ccccc1[N+](=O)[O-]	14.7	-5.3	nt	nt
CCOC(=O)c1ccc(N/C=C/C(=O)c2ccco2)cc1	39.9*	65.8*	?	?
CC(C)c1ccc(CNC(=O)C(=O)NCC2CCCO2)cc1 (stereo not drawn)	10.0	24.8	?	nt
Cc1ccc(Nc2nc(CSc3nnc(-c4ccccc4)n3C)cs2)cc1	31.6*	51.6*	?	?
O=C(NCCc1ccc(F)cc1)C(=O)NCC1CCCN1S(=O)(=O)c1ccccc1 (stereo not drawn)	nt	nt	?	7.08µM*
C/C(=N\NC(=O)Cc1c(C)[nH][nH]c1=O)c1cccc(Br)c1	-3.1	14.0	nt	nt
O=C(CSc1ccc(Cl)cc1)Nc1ccccc1N1CCN(C(=O)c2ccccc2)CC1	-0.6	8.1	?	15.8µM*
CCc1cccc(C)c1Nc1c(-c2cccs2)nc2nc(C)cc(C)n12	nt	nt	-8.5%[46.1 µM]	-0.8%[46.1 µM]
O=S(=O)(/N=C(/Nc1ccccn1)c1ccccc1)c1ccc(F)cc1	12.3	22.1*	23.7%[46.1 µM]	25.8%[46.1 µM]
CCn1c(O)c(/C=N/NC(=O)c2ccncc2)c(=O)[nH]c1=S	7.0	-2.8	0.7%	22.0%
Cc1ccc(N(CC(=O)NCc2ccc3c(c2)OCO3)C(=O)CCC(=O)Nc2ccccn2)cc1	-1.3	-10.7	-0.6%[46.1 µM]	?
